Drawing on PubChem BioAssay (NCATS), this text covers outcome and Potency for 50 compounds.

Records with an inconclusive call do not appear. Where a call stands in place of a potency, no number is given. Activity calls are given as the source filed them. The call rests on the fitted dose curve; in most records, active means well fitted curve in the direction sought with a large enough effect; inconclusive means small, poorly fitted or top-dose-only effect, or another doubt; inactive means no such curve, though single readings can be large; an effect the other way counts as inactive or inconclusive.

In test [1] the target is N-terminal Xaa-Pro-Lys N-methyltransferase 1 (Homo sapiens) (UniProt Q9BV86). Nature of the test: qHTS Assay for Inhibitors of N-terminal methyltransferase 1 (NTMT1): LOPAC validation of the NTMT1 SAHH-coupled ThioGlo3 Assay (AID 1347143).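 Further: SAH from peptide methylation measured as thiol fluorescence via SAHH coupling and ThioGlo3; nearly all actives have a fitted effect of over 70% in size.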 The procedure, abridged:
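NTMT1 125nM + cpds (various conc.), 1 min RT; add SAM 100uM/SAHH 10uM/ThioGlo3 15uM (addition mix). SAHH-coupled thiol detection, Ex340/Em450, t0 and 30 min RT; signal normalized to background. LOPAC 1280-cpd pilot.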
In general terms: In qHTS, concentration-response curves come from the screen itself.

Test [2] has as its system Zika virus NS2B-NS3 protease. The experiment in a line: Primary screen GU AMC qHTS for Zika virus inhibitors (AID 1347154). Further: nearly all actives have a fitted effect of over 70% in size. The procedure, abridged: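 Fluorogenic AMC-substrate cleavage by noncovalent NS2B-NS3 protease complex (25 nM, pH 8.0 Tris buffer with Tween 20) followed for 15 minutes at room temperature (~20% conversion). Percent inhibition from ex340/em450 signal change, fitted by 4-parameter Hill equation.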

Test [3] has as its target Lysine-specific demethylase 5B (Homo sapiens) (UniProt Q9UGL1). The experiment in a line: Optimization screen for KDM5B Histone Demethylases FDH coupled qHTS against the LOPAC library (AID 1347166). The procedure, abridged: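 KDM5BDeltaAP (200nM final) in 50mM HEPES pH 7.5, 0.01% Tween-20 was preincubated with compound for 10 min at room temperature. A substrate mix of 12.5uM H3K4Me3, 25uM a-ketoglutarate, ascorbate, Fe2+, NAD+ and formaldehyde dehydrogenase was then added. NADH fluorescence (340/450 nm) was read initially and after 30 min.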

Test [4] in a line: qHTS of pediatric cancer cell lines to identify multiple opportunities for drug repurposing: Confirmatory screen for Saos-2 cells (AID 1347127). Further: nearly all actives have a fitted effect of over 60% in size. Further: potency means the concentration at half of the fitted maximal effect. The procedure, abridged:
(§1)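 Cells (500-1,000/well) rested 5 h, then received compounds for 48 h; metabolically active cells were measured by CellTiter-Glo luminescence. Final concentrations spanned up to 46 µM (MIPE, 11-point) or 0.59 nM-46 µM (NPC, 8-point) in primary screens, 11-point in follow-ups.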

Test [5] in a line: qHTS of pediatric cancer cell lines to identify multiple opportunities for drug repurposing: Confirmatory screen for OHS-50 cells (AID 1347128).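 Further: compound exposure lasted 48 h at 37 degrees C; nearly all actives have a fitted effect of over 55% in size.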 Further: potency means the concentration at half of the fitted maximal effect. The procedure, abridged:
as §1

The nature of test [6]: qHTS of pediatric cancer cell lines to identify multiple opportunities for drug repurposing: Confirmatory screen for SK-N-SH cells (AID 1347129).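 Further: cells exposed to compound for 48 h before viability read; nearly all actives have a fitted effect of over 60% in size.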 Further: potency means the concentration at half of the fitted maximal effect. The procedure, abridged: as §1
The subject of test [7] is Zika virus NS2B-NS3 protease (unlinked complex). The experiment in a line: Primary screen GU Rhodamine qHTS for Zika virus inhibitors: Unlinked NS2B-NS3 protease assay (AID 1347159). Further: nearly all actives have a fitted effect of over 60% in size. The procedure, abridged:
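Buffer 10 mM Tris-HCl pH 8.0, 0.01% Tween 20. Unlinked protease 25 nM; compound preincubation 15 min, RT, protected from light. Substrate Rhod110, 1.5 microM; ~15% conversion in 15 min.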

The test system of test [8] is Zika virus NS2B-NS3 protease (linked construct). Nature of the test: Primary screen NINDS Rhodamine qHTS for Zika virus inhibitors (AID 1347160). Further: nearly all actives have a fitted effect of over 55% in size. The conditions noted are these: outcome: dose series up to 57.1 µM. The procedure, abridged: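 Aprotinin served as in-plate control. Conditions: 25 nM linked NS2B-NS3, pH 8.0 Tris buffer, titrated compounds, 15 min preincubation and 15 min reaction with 1.5 microM Rhod110 substrate at room temperature.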

The target of test [9] is Furin (Homo sapiens) (UniProt P09958). Nature of the test: Furin counterscreen qHTS for Zika virus inhibitors (AID 1347149).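 Further: purified recombinant full-length human furin enzyme at 5 nM; fluorescence gain from furin cutting a BOC-RVRR-AMC peptide substrate over 15 min; top concentration of the series differs between compounds; nearly all actives have a fitted effect of over 70% in size.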 Put shortly: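 Counterscreen measures cleavage of 2 microM BOC-RVRR-AMC, below its ~15 microM Km, by 5 nM full-length human furin at pH 7.0 after a 15-min compound preincubation. Inhibition derives from the 15-min fluorescence increase at 37C.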
Chain of Furin (Homo sapiens) (P09958 whole entry, looked up): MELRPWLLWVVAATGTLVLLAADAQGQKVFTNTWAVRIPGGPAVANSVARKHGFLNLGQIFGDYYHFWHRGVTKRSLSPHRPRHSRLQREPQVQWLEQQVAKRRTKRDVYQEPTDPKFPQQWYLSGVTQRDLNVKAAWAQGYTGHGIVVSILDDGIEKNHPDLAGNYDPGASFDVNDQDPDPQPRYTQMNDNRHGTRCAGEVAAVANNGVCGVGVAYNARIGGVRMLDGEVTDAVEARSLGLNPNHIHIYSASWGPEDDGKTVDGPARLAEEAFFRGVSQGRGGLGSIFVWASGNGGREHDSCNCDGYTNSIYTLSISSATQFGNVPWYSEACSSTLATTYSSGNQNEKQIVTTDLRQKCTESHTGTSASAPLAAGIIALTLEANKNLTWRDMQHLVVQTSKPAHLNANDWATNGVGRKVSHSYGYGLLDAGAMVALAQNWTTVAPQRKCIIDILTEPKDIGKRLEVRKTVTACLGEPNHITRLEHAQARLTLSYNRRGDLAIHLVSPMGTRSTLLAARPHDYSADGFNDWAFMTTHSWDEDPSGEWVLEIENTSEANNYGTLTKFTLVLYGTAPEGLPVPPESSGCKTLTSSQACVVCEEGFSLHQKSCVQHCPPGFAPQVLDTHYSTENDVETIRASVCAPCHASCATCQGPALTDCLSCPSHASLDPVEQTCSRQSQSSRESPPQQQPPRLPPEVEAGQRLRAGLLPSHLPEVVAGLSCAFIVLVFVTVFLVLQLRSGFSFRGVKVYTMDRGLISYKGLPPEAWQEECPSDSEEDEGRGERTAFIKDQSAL
On the technique in general: The purpose of a counterscreen is to sort out artefacts and off-target activity.

Test [10] deals with Zika virus NS2B-NS3 protease (unlinked). The experiment in a line: Optimization of GU AMC qHTS for Zika virus inhibitors: Unlinked NS2B-NS3 protease assay (AID 1347151). Further: series mostly up to about 52 µM; nearly all actives have a fitted effect of over 80% in size. The procedure, abridged: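 Percent inhibition is derived from the 15-min change in AMC fluorescence, normalized against no-inhibitor and no-enzyme controls, then fitted to a 4-parameter Hill curve. Aprotinin was the intraplate control.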

Test [11] is described as follows: Vero cells viability qHTS for Zika virus inhibitors (AID 1347167). The procedure, abridged: (§2)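 Luminescent ATP readout (CellTiter Glo) after 30 min at 37 degrees C gives viability; cells in DMEM + 4% FBS were treated 24 to 48 hours with compound, following overnight attachment.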
Test [12] can be described thus: HepG2 cells viability qHTS for Zika virus inhibitors (AID 1347168). The procedure, abridged: as §2
The nature of test [13]: qHTS of pediatric cancer cell lines to identify multiple opportunities for drug repurposing: Confirmatory screen for Rh30 cells (AID 1347126). Further: nearly all actives have a fitted effect of over 55% in size. Further: potency means the concentration at half of the fitted maximal effect. The procedure, abridged:
as §1

The nature of test [14]: Confirmatory screen GU Rhodamine qHTS for Zika virus inhibitors qHTS (AID 1347157). Further: potency means the concentration at half of the fitted maximal effect; nearly all actives have a fitted effect of over 70% in size. The conditions noted are these: purified enzyme assay, Rhodamine110 substrate fluorescence, 15 min. The procedure, abridged: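 In dose–response format, inhibition of unlinked protease (25 nM) was measured with 1.5 microM bis-peptide Rhodamine110 substrate. Aprotinin served as the intraplate control.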

Test [15] can be described thus: Confirmatory screen NINDS Rhodamine qHTS for Zika virus inhibitors (AID 1347161). Further: potency means the concentration at half of the fitted maximal effect; nearly all actives have a fitted effect of over 60% in size. The procedure, abridged:
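Each compound, titrated, sat 15 min with 25 nM linked protease before 1.5 microM Rhodamine110 substrate went in. Fluorescence gain over the next 15 min, in pH 8.0 Tris with Tween 20, gave Hill-fitted curves.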

Test [16] is described as follows: Tertiary RLuc qRT-PCR qHTS assay for Zika virus inhibitors (AID 1347169). Further: top concentration of the series differs between compounds; nearly all actives have a fitted effect of over 55% in size. The procedure, abridged: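 Orthogonal cell-based infection assay using recombinant ZIKV-RLuc (Cambodian) in Vero cells; compound added prior to virus at MOI 1-2. Incubation lasts 48-72 hrs at 37 degrees C before live-cell Renilla substrate is added and luminescence measured.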
A short description of test [17]: OV-KATE Cancer Cell Toxicity qHTS against the NCATS CANVASS Library (AID 1347345). Put shortly:
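Following a 4 h pre-incubation of 1000 seeded cells, compounds were pinned in an 11-pnt dilution series and left for 72 h; viability then came from CellTiter-Glo.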

The nature of test [18]: HPAF-II Cancer Cell Toxicity qHTS against the NCATS CANVASS Library (AID 1347346). The procedure, abridged: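 1000 HPAF-II cells/well; 4 h pre-incubation; 11-pnt compound titration; 72 h, 37 degrees C/5% CO2; CellTiter-Glo, 15 min RT; luminescence read.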

Chain of Lysine-specific demethylase 5B (Homo sapiens) (Q9UGL1 whole entry, looked up): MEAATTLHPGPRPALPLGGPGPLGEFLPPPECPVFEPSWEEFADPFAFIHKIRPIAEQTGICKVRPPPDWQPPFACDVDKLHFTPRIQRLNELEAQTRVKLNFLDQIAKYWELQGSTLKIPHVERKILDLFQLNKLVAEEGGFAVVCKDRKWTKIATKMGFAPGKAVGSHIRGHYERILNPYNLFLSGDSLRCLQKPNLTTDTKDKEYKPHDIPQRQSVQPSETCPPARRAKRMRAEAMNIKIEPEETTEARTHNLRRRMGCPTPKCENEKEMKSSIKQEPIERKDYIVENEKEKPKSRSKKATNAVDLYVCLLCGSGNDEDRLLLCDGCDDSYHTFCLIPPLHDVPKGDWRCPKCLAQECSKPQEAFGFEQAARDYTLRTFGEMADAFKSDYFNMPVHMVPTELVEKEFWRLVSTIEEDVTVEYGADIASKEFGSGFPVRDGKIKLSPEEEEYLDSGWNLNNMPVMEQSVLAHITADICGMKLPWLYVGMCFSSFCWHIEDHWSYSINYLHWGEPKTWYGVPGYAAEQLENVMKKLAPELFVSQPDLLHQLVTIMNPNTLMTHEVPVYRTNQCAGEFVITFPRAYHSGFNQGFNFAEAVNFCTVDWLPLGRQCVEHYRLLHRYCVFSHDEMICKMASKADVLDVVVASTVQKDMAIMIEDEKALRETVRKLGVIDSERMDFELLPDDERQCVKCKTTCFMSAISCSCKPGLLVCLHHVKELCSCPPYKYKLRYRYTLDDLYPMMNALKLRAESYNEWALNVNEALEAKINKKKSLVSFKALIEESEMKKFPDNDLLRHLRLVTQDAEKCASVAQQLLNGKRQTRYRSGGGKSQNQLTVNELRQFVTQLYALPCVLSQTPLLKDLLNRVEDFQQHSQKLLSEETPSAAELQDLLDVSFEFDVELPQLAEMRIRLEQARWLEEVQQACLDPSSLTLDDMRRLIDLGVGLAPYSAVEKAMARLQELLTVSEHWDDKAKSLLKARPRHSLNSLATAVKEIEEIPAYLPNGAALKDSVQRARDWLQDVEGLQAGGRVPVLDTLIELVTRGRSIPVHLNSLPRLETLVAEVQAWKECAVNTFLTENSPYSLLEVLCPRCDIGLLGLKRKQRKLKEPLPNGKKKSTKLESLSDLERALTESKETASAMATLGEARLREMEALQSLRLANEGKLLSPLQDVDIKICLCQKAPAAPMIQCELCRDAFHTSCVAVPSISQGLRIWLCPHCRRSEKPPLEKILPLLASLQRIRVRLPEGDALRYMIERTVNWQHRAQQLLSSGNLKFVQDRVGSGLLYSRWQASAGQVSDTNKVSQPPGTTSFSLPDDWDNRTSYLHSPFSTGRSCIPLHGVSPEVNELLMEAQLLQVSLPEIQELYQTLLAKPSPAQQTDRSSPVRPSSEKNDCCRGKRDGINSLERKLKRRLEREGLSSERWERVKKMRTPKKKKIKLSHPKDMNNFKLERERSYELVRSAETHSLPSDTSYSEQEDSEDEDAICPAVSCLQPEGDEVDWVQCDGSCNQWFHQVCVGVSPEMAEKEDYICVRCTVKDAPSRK
Chain of N-terminal Xaa-Pro-Lys N-methyltransferase 1 (Homo sapiens) (Q9BV86 whole entry, looked up): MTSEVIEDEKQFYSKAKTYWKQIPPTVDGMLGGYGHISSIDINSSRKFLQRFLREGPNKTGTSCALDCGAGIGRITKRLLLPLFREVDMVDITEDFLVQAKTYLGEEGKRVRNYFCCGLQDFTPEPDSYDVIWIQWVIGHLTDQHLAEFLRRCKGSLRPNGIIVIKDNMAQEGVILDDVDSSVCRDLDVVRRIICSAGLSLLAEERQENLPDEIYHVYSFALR

As to `O=C(O)c1nn(Cc2ccc(Cl)cc2Cl)c2ccccc12`, the compound was called inactive in test [1] and in test [3]. Also, the Potency result in test [2] is “inactive”.
As for `COc1ccc2c(C(=O)c3ccc(Cl)cc3)c(C)n(CC(=O)O)c2c1`, the Potency entry in test [4], in test [5], in [6] and in test [2] was “inactive” each time. In addition, the call in test [7] and in test [8] was inactive.
With `CC(C)=CCN1CC[C@@]2(C)c3cc(O)ccc3C[C@@H]1[C@@H]2C`, the compound was called inactive in test [9], in test [10], in test [11] and in [12]. Besides, the Potency result in [2] was “inactive”.
`CCCCCCCCCCCC[N+](C)(C)CCOc1ccccc1`: the Potency in test [13] was 16.5 µM (active); in test [4], 14.7 µM (active); in [5] it was 20.8 µM (active); in test [6], 20.9 µM (active). Also, the Potency result in [2] is “inactive”.
`C[C@H]1C(=O)O[C@@H]2CCN3CC=C(COC(=O)[C@](C)(O)[C@]1(C)O)[C@H]23`: in [2], the Potency entry is “inactive”.
The same measure, in the same setting: then `Sc1ccccc1Cl`, with “inactive”.
For `CCCCCCCCC(=O)NCc1ccc(O)c(OC)c1`, the Potency entry in test [13], in test [4], in test [5], in [6] and in test [2] was “inactive” in each case.
As for `COc1ccc2[nH]cc(CCN(C(C)C)C(C)C)c2c1`, the Potency result in [2] is “inactive”.
`COc1ccc(OC)c(CC(C)N)c1` (configuration not stated): in test [2], the Potency result was “inactive”.
`Cc1nnc2n1-c1sc(CCC(=O)N3CCOCC3)cc1C(c1ccccc1Cl)=NC2`: the Potency entry in test [2] is “inactive”.
As to `CCNc1nc(Cl)nc(NCC)n1`, in test [2], the Potency entry is “inactive”.
Still for that read-out and setting: then `CCC1(c2ccccc2)CCC(=O)NC1=O` (configuration not stated), with “inactive”.
Still for that read-out and setting: for `CCC1(c2cccc(O)c2)CCCCN(C)C1` (configuration not stated) the value was “inactive”.
`CN1CCc2cc(Cl)c(O)cc2[C@H]2c3ccccc3CC[C@@H]21`: the Potency entry in test [2] is “inactive”.
Turning to `CC(C)[N+](C)(CCC(C(N)=O)(c1ccccc1)c1ccccc1)C(C)C`, the Potency result in [2] was “inactive”.
In the case of `CCN(CC)CCOC(=O)C(C)(c1ccccc1)c1ccccc1`, the Potency result in [2] was “inactive”.
Still for that read-out and setting: for `CC[C@H](O)C(C[C@H](C)N(C)C)(c1ccccc1)c1ccccc1` the value was “inactive”; for `C=CCN1CC[C@]23CCCC[C@H]2[C@H]1Cc1ccc(O)cc13`, “inactive”.
Still for that read-out and setting: for `Nc1ccc(N)cc1` the value was “inactive”.
Take `CCC(OC(C)=O)C(CC(C)NC)(c1ccccc1)c1ccccc1` (configuration not stated): the Potency result in test [2] was “inactive”.
On the same count and under the same terms, for `CNC(C)Cc1ccccc1OC` (configuration not stated) the value was “inactive”.
Same read-out and setting: for `C[C@]12CC[C@H]3[C@@H](CCC4=CC(=O)CC[C@@H]43)[C@@H]1CC[C@@H]2O` the value was “inactive”.
Still for that read-out and setting: then `CCC(=O)C(CCN(C)C)(c1ccccc1)c1ccccc1`, with “inactive”; and `Clc1ccc(C(OCCN2CCCCC2)c2ccccc2)cc1` (configuration not stated), with “inactive”; and `CC[C@]1(O)CC[C@H]2[C@@H]3CCC4=CCCC[C@@H]4[C@H]3CC[C@@]21C`, with “inactive”.
As to `CCS(=O)(=O)C(C)(C)S(=O)(=O)CC`, the Potency result in test [2] was “inactive”.
Still for that read-out and setting: then `Cc1nc2ccccc2c(=O)n1-c1ccccc1Cl`, with “inactive”; and `c1ccc2c(c1)Sc1ccccc1N2CC1CN2CCC1CC2` (configuration not stated), with “inactive”.
The same measure, in the same setting: then `COCC(=O)N(c1c(C)cccc1C)C(C)C(=O)OC` (configuration not stated), with “inactive”; and `CCN1CCCC1CNC(=O)C(O)(c1ccccc1)c1ccccc1` (configuration not stated), with “inactive”.
Same read-out and setting: for `CN1C2CCC(C)(C)C1CC(OC(=O)C(O)(c1cccs1)c1cccs1)C2` (configuration not stated) the value was “inactive”; for `O=C(CBr)Nc1ccc(Cl)cc1C(=O)c1ccccc1F`, “inactive”; for `CN1C(=O)CN=C(c2ccccc2)c2cc(Cl)ccc21`, “inactive”.
With `C[C@@H]1CN(C2CCC(C#N)(c3ccc(F)cc3)CC2)CC[C@]1(C(=O)O)c1ccccc1` (some centres not stated), the Potency result in [2] is “inactive”.
On the same count and under the same terms, then `O=C(CCl)c1ccc(Cl)cc1Cl`, with “inactive”; and `CC(=O)OC1(c2ccccc2)CCN(CCc2ccccc2)CC1`, with “inactive”.
Still for that read-out and setting: then `CC(C)C(Br)C(=O)NC(N)=O` (configuration not stated), with “inactive”; and `OC(O)C(Cl)(Cl)Cl`, with “inactive”; and `COc1cc(C[C@@H](C)N)c(OC)cc1Br`, with “inactive”.
The same measure, in the same setting: for `COc1cc(C[C@@H](C)N)c(OC)cc1C` the value was “inactive”; for `CC1=C2[C@H]3OC(=O)[C@@H](C)[C@@H]3CC[C@@]2(C)C=CC1=O`, “inactive”; for `O=c1n(Cl)c(=O)n(Cl)c(=O)n1Cl`, “inactive”.
Turning to `c1cc2c(c(N3CCNCC3)c1)OCCO2`, the Potency entry in [2] is “inactive”.
On the same count and under the same terms, then `CN(C)CCc1c[nH]c2ccc(O)cc12`, with “inactive”.
On the same count and under the same terms, for `c1ccc2nc(N3CCNCC3)ccc2c1` the value was “inactive”.
Same read-out and setting: then `NC1(c2ccccc2)CCCCC1`, with “inactive”; and `Oc1ccc2[nH]cc(CCCCN3CC=C(c4ccccc4)CC3)c2c1`, with “inactive”.
For `COc1cc(CC#N)cc(OC)c1OC`, the Potency entry in test [2] is “inactive”.
As to `Cc1nnc2n1-c1sc(CCc3ccc(CC(C)C)cc3)cc1C(c1ccccc1Cl)=NC2C` (configuration not stated), the Potency in test [14] and in [15] was 44.1 µM (active) in each case. Also, in test [16], the result was inactive.
`CN(C)CCc1c[nH]c2ccccc12`: the compound was called inactive in test [17] and in test [18].
